Assay results as given in article PMC5540273 (PLoS ONE, 2017).

Tests used:
Settings in all cases: concentration: 1 μM, replicates: in singlicate; n = 1
[1] = system: BLK
[2] = system: BMPR1A
[3] = system: BMPR1B
[4] = system: BMPR2
[5] = system: BMX
[6] = system: BRAF
[7] = system: T1, BRK
T1 construct: gene PTK6

[8] = system: BRSK1
[9] = system: BRSK2
[10] = system: BTK
[11] = system: BUB1
[12] = system: CAMK1B
[13] = system: CAMK1D
[14] = system: CAMK1G
[15] = system: CAMK1
[16] = system: CAMK2A
[17] = system: CAMK2B
[18] = system: CAMK2D
[19] = system: CAMK2G
[20] = system: CAMK4
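Note: KINOMEscan kinase panel screen.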

SMILES	%Inh [1] [%]	%Inh [2] [%]	%Inh [3] [%]	%Inh [4] [%]	%Inh [5] [%]	%Inh [6] [%]	%Inh [7] [%]	%Inh [8] [%]	%Inh [9] [%]	%Inh [10] [%]	%Inh [11] [%]	%Inh [12] [%]	%Inh [13] [%]	%Inh [14] [%]	%Inh [15] [%]	%Inh [16] [%]	%Inh [17] [%]	%Inh [18] [%]	%Inh [19] [%]	%Inh [20] [%]
NCC(NC(=O)c1cc(-c2cn[nH]c2)c(-c2ccnc3[nH]ccc23)s1)c1ccccc1.O=C(O)C(F)(F)F.O=C(O)C(F)(F)F (centres unmarked) [GSK1325775]	0	0	80	4	0	0	0	30	21	0	94.6	49	50	33	41	0	12	35	30	0
Cc1nnc(-c2ccc(C)c(-c3ccc(C(=O)Nc4ccc(NS(C)(=O)=O)cc4)cc3)c2)o1 [GW702865]	14	0	0	9	16	0	3	9	0	40	35	10	2	0	4	0	1	0	0	0
Nc1nc(-c2ccc3c(N)n[nH]c3c2)cc(N2CCCC2)n1 [GSK2227430]	7	0	0	0	1	0	20	0	0	0	30	3	20	0	25	0	0	0	21	0
COc1ccc(S(=O)(=O)NC2CCN(c3cc(C)nc(Nc4cccc(C#N)c4)n3)CC2)cc1.O=C(O)C(F)(F)F [GSK1653539]	25	0	0	0	3	0	0	0	0	0	0	1	17	0	0	0	0	6	11	0
CN(C1=C(c2ccccc2)C(=O)NC1=O)c1ccccc1 [SB-334860]	0	0	0	0	13	0	2	0	0	0	0	34	3	0	6	7	11	1	3	0
Cl.Nc1ncnc2occ(-c3ccc(NC(=O)Nc4cc(C(F)(F)F)ccc4F)cc3)c12 [SB-707548]	44	0	0	1	82	71	3	20	0	21	17	36	23	0	22	0	0	0	25	32
O=C1Cc2cc(Nc3nc(NCc4cccc(S(=O)(=O)C(F)(F)F)c4)ncc3C(F)(F)F)ccc2N1	1	0	18	19	0	1	0	3	0	0	34	11	0	2	0	0	0	5	8	4
[2H]C([2H])(c1cccc(C(F)(F)F)c1C)n1ccn2c(=O)nc(N3CCOCC3)cc12 [GSK2336394]	25	1	0	0	9	44	18	7	0	0	52	26	0	0	0	0	0	7	3	16
Cc1cccc(Cn2ccn3c(=O)cc(N4CCOCC4)nc23)c1 [GSK2297542]	57	0	0	0	27	4	22	0	6	0	34	19	70	9	71	0	0	9	28	20
CN(C(=O)c1ccc(-c2cc(-c3c[nH]nc3-c3ccccn3)ccn2)cc1)C1CCOCC1 [GW810083]	22	0	0	24	0	0	4	3	8	16	0	41	20	0	0	0	0	0	17	20
